Hits are enriched below; roughly 3.6% of the tested compounds scored in any of these assays.
Sfp inh – inhibitors of Bacillus subtilis Sfp phosphopantetheinyl transferase; Q9F4F7; hit rate 3.5% among 310,000; Biochemical Sfp PPTase activity, qHTS; AID 1490; Potency, µM, for inactives: largest response in the series, negative = inhibition, usual class: inhibitors;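 further: the enzyme is Sfp with the accession as filed and its product quenches rhodamine fluorescence; potency means the concentration at half of the fitted maximal effect; 0% = enzyme reaction without inhibitor and -100% = no enzyme wells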
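Step 1, compound plus 15 nM Sfp-PPTase, 15 min, room temperature. Step 2, add rhodamine-CoA (5 uM) and BHQ-2-YbbR (12.5 uM). Step 3, read 525/598 nm fluorescence at 0 and 30 min.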
KDM4E inh – JMJD2E (human) inhibition; hit rate 1.6% among 230,000; Potency, µM (series often up to 57.1 µM), for inactives: top-dose activity change, negative = inhibition, actives largely listed as inhibitors; JMJD2E catalytic domain, FDH-coupled NADH fluorescence (FDH is formaldehyde dehydrogenase);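 further: potency means the concentration at half of the fitted maximal effect; 0% = wells with enzyme and -100% = buffer wells without enzyme; nearly all actives have a fitted effect of over 50% in size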
IMPase Li inh – cell-permeable IMPase inhibitors with lithium potentiation. Potency, µM (series often up to 59.4 µM), inactives show at the top dose activity, negative = IMPase inhibition, hits mostly inhibitors. CHO-M1 cells, IP1 TR-FRET (IP-One), carbachol + lithium. hit rate 0.35% among 210,000. AID 1457;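 further: IP1 builds up when IMPase is blocked and the TR-FRET signal falls; potency means the concentration at half of the fitted maximal effect; plate controls were basal vehicle for no effect and high inhibitor control for full effect; nearly all actives have a fitted effect of over 50% in size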
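Lithium-sensitised IP1 accumulation assay; M1-expressing CHO cells treated 30 min at 37C with compound. Competitive antibody detection by time-resolved FRET followed a 10 min room-temperature lysis step.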
NPSR antag – antagonists of human neuropeptide S receptor cAMP signaling; Potency, µM (titrated, usually from 38.3 µM), for inactives: top-dose activity change, negative = inhibition, most hits filed as inhibitors; AID 1461; Q6W5P4; CHO-NPSR cells, cAMP TR-FRET, antagonist mode; hit rate 1% among 220,000; further: potency means the concentration at half of the fitted maximal effect; on the % scale 0 is the no-effect control and ±100 the full control effect; nearly all actives have a fitted effect of over 50% in size
GCN5L2 inh-1 – GCN5L2 (KAT2A) acetyltransferase inhibition | Q92830 | hit rate 0.21% among 390,000 | AID 504327 | Potency, µM (highest dose often 58.9 µM), without a hit: at the highest dose activity change, negative = inhibition, most hits filed as inhibitors | GCN5L2 HAT assay, ThioGlo1 CoA-SH fluorescence; further: potency means the concentration at half of the fitted maximal effect; on the % scale 0 is the no-effect control and ±100 the full control effect
Target sequence (Q92830 whole entry, looked up): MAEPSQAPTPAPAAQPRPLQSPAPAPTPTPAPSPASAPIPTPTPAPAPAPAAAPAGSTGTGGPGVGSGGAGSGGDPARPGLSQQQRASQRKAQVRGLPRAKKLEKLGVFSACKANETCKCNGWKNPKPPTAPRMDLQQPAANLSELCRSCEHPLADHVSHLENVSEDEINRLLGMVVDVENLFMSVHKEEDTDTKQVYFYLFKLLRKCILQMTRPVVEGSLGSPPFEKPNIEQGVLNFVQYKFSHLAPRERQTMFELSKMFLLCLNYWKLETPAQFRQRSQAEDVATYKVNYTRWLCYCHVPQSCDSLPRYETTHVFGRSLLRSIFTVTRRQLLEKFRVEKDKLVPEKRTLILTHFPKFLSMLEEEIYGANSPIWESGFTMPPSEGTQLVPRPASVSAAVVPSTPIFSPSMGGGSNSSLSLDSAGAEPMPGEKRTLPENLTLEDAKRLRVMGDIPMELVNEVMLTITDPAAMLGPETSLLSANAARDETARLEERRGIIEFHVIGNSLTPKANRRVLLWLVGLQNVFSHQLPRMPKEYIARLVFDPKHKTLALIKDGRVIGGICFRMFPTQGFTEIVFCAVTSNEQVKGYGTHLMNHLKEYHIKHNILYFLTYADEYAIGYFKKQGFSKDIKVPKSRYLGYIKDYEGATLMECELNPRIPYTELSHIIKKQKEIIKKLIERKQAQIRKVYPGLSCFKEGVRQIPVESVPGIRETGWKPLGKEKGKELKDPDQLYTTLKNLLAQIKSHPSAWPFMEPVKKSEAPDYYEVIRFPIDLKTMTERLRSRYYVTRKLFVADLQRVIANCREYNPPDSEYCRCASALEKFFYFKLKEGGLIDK
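Free CoA generated was detected with ThioGlo1 (50uM) fluorescence at Ex340nm/Em540nm, read immediately and after 20 min at room temperature. Enzyme, 20 nM in HEPES pH 7.5 buffer, saw compounds 15 min before adding 75uM H3(1-25) peptide and 70uM acetyl-CoA.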
Epigenetic derep – derepresses silenced GFP reporter in murine cells. AID 1865. hit rate 0.2% among 280,000. Potency, µM (highest dose often 53.9 µM), without a hit: at the top dose GFP activation, most hits filed as activators. murine LDR cells, GFP reporter derepression, 30 h; further: potency means the concentration at half of the fitted maximal effect; % of control where 0% means no effect; nearly all actives have a fitted effect of over 60% in size
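Murine LDR cells carrying a silenced, genomically integrated CMV-driven GFP reporter were exposed to compound for 30 hours at 37 C. After PBS washes, GFP-positive cells (20–120 um objects) were counted by laser-scanning microplate cytometry.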
Sfp inh conf – confirmation of Bacillus subtilis Sfp PPTase inhibitors. shares compounds with Sfp inh. Sfp PPTase enzymatic assay, qHTS titration. Potency, µM (highest dose often 114 µM), without a hit: at the top dose activity change, negative = inhibition, actives largely listed as inhibitors. hit rate 79% among 380;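 further: potency means the concentration at half of the fitted maximal effect; plate controls were uninhibited Sfp reaction for no effect and no enzyme control for full effect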
Sfp gel assay – Blocks Sfp PPTase activity, gel read-out; purified Sfp, gel-based phosphopantetheinylation read-out; shares compounds with Sfp inh; hit rate 20% among 210; Potency, µM, usual class: inhibitors;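 active means potency below 100 µM; inconclusive means dose-dependent response but potency above 100 µM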;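 further: band intensities scaled against SCH202676 control wells before curve fitting; potency is an IC50 for inhibitors of Sfp transfer activity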
Parental c127i – counter-screen for epigenetic modulators: effect in parental c127i cells | shares compounds with Epigenetic derep | mouse c127i parental cells, fluorescent cell count, 30 h | Potency, µM, inactives show at the top dose fluorescent cell count, usual class: activators | hit rate 20% among 60
HCC4017 viab – HCC4017 cytotoxicity of epigenetic modulator hits. hit rate 30% among 45. Potency, µM (titrated, usually from 46.1 µM), inactives show top-dose activity change, negative = cytotoxicity, most hits filed as cytotoxic. HCC4017 NSCLC viability, CellTiter-Glo ATP luminescence, 72 h. shares compounds with Epigenetic derep
H358 tox – H358 cytotoxicity of epigenetic modulator hits; shares compounds with Epigenetic derep; H358 NSCLC viability, ATP luminescence, 72 h; Potency, µM (top dose mostly 46.1 µM), inactives show at the highest dose activity change, negative = viability loss, most hits filed as cytotoxic; hit rate 30% among 45
GCN5L2 inh-2 – confirmation of human GCN5L2 histone acetyltransferase inhibitors; shares compounds with GCN5L2 inh-1; GCN5L2 HAT, ThioGlo1 CoA fluorescence, 20 min; Potency, µM, most hits filed as inhibitors; hit rate 70% among 140; AID 588347
An asterisk follows results filed as active; i = inactive; ? = inconclusive; / = not tested or not shown; [ ] = remark or other dose. Unless noted, the call rests on the fitted dose curve; in most records, active means well fitted curve in the direction sought with a large enough effect; inconclusive means small, poorly fitted or top-dose-only effect, or another doubt; inactive means no such curve, though single readings can be large; an effect the other way counts as inactive or inconclusive.

SMILES	Sfp inh	KDM4E inh	IMPase Li inh	NPSR antag	GCN5L2 inh-1	Epigenetic derep	others
CN(C)c1ccc(C=C2C(=O)NC(=S)NC2=O)cc1[N+](=O)[O-]	-87.1%	?	10.6%	-39.2%	-15.3%	-0.4%
OC12C3C4CC5C6C4C1C6C(C53)N2CCc1cccc(F)c1 (stereo unspecified)	6.7%	/	/	/	-15.2%	/
Oc1cccc[c]1[Hg][Cl]	0.141µM*	/	/	/	0.0891µM*	/
COC(=O)C1(C)C=C2C(=C(C)C(=O)C2C)CN1 (stereo unspecified)	7.2%	?	4.3%	/	/	2.6%
C[C@H](NC(=O)[C@@H](N)Cc1ccc(O)cc1)C(=O)NCC(=O)N(C)[C@@H](Cc1ccccc1)C(=O)N[C@H](CO)CCS(C)=O (stereo partly specified)	-1.7%	/	1.5%	/	-3.1%	1.1%
C[N+](C)(C)CCCl	11.7%	/	/	/	0.0%	/
COc1ccc(CN2CCN(C(=O)Cc3ccccc3)CC2)cc1Br	89.1µM*	/	/	/	-0.6%	/
O=C1C2CC=CCC2C(=O)N1SC(Cl)(Cl)Cl (stereo unspecified)	6.31µM*	/	24.4%	/	?	/	Sfp inh conf=9.37µM*;Sfp gel assay=6.17µM*
CCOC(=O)C1=CC(=C2C(=O)N(CC)C(=S)N(CC)C2=O)c2ccccc2O1	50.1µM*	0.3%	2.2%	-35.5%	-6.5%	-0.3%	Sfp inh conf=59.1µM*;Sfp gel assay=i
CCN(CC)c1ccc2c(c1)oc(=O)c1c(Cl)cc(=O)oc12	-6.9%	-9.9%	35.3%[38.3 µM]	3.98µM*	-12.3%	8.91µM*	Parental c127i=31.6µM*
OC[C@H]1O[C@@H](n2cnc3cc(Cl)c(Cl)cc32)[C@H](O)[C@H]1O	10.7%	/	-21.1%	/	-2.0%	0.0%
C[C@H](N)[C@H](O)c1ccc(O)c(O)c1	35.5µM*	4.47µM*	9.7%	/	-12.3%[21.4 µM]	-0.3%[16.9 µM]	Sfp inh conf=?;Sfp gel assay=74.5µM*
COc1ccc(OC)c(C(O)C(C)N)c1 (stereo unspecified)	13.8%	1.0%	0.4%	29.6%	0.8%	0.3%
CN(C)c1ccc(C=C2C(=O)NC(=O)NC2=O)cc1[N+](=O)[O-]	25.1µM*	2.4%	-7.7%	5.2%	-13.1%	0.0%
CC(C)Nc1ccc(Nc2ccccc2)cc1	8.91µM*	/	43.5%	/	-16.1%	/	Sfp inh conf=10.5µM*;Sfp gel assay=?
C[C@]1(C(=O)O)CCC[C@]2(C)c3cc(O)ccc3CC[C@@H]12	12.3%	6.2%	14.0%	/	-9.3%	0.8%
Cc1cccc(N2CCc3c2nc2ccccc2c3N)c1	28.2µM*	?	-2.1%[38.3 µM]	-2.2%[46.1 µM]	-24.2%	1.1%	Sfp inh conf=26.4µM*;Sfp gel assay=i
COc1ccc(-c2cc(=NCC(=O)O)c3ccccc3o2)cc1	-0.2%	/	/	/	?	/	GCN5L2 inh-2=32.4*
CN1C(=O)C(=Cc2ccc(N(C)C)c([N+](=O)[O-])c2)C(=O)N(C)C1=O	56.2µM*	6.0%	-7.8%	-0.9%	-4.5%	2.8%
CCN1C(=O)C(=C2C=C(C)OC(C)=C2)C(=O)N(CC)C1=S	13.8%	1.2%	-1.3%	-20.6%	-10.2%	1.5%
CCOc1cc(C=C2C(=O)NC(=O)NC2=O)cc([N+](=O)[O-])c1O	35.5µM*	7.7%	8.3%	-4.8%	-9.0%	-3.3%
CN(CC(=O)N[C@H](CO)Cc1ccccc1)C(=O)[C@H](CCS(C)=O)NC(=O)[C@@H](N)Cc1ccc(O)cc1 (stereo partly specified)	15.0%	/	1.8%	/	-11.7%	1.1%
C[C@H]1C[C@@H](C)C(=O)[C@@H]([C@H](O)CC2CC(=O)NC(=O)C2)C1	3.2%	5.4%	2.6%	38.1%	1.6%	?	Parental c127i=3.0%
CC(C)c1cc2c(c(O)c1O)[C@@]1(C(=O)O)CCCC(C)(C)[C@@H]1CC2	1.41µM*	/	23.9%	/	-23.0%	?	Sfp inh conf=2.64µM*;Sfp gel assay=i
COC(=O)C12CC3=C[C@H](CC3=O)Cc3ccccc3[C@@H]1CNC2=O (stereo partly specified)	-12.6%	-11.4%	10.4%	/	/	2.3%
COc1ccc(OC)c(N2C(=O)NC(=O)/C(=C\c3ccc([N+](=O)[O-])s3)C2=O)c1	22.4µM*	22.4µM*	7.8%	-23.3%	?	?	Parental c127i=6.0%;HCC4017 viab=-9.2%;H358 tox=-26.1%
C[C@H]1C[C@H](C)C(=O)[C@@H]([C@H](O)CC2CC(=O)NC(=O)C2)C1	16.6%	8.5%	11.4%	/	/	?
COc1cc(C=C2C(=O)NC(=O)NC2=O)ccc1O	?	-7.4%	/	-10.8%	3.2%	0.5%

High-throughput results (PubChem)
